# PubChem BioAssay AID686978 (National Center for Advancing Translational Sciences (NCATS), 2013)
# “And” between values parts separate entries of the source, which are not always exact repeats. Identical values can stand only once. Screen size: about 420,000 compounds; about 64,000 (15%) were called active. Roughly 27% stayed inconclusive and do not appear here. The call rests on the fitted dose curve; in most records, active means well fitted inhibition curve with a large enough effect; inconclusive means small, poorly fitted or top-dose-only effect; inactive means flat fitted curve, though single readings scatter. A selection follows. Where a call stands in place of a potency, no number is given.
# Assay: qHTS for Inhibitors of human tyrosyl-DNA phosphodiesterase 1 (TDP1): qHTS in cells in absence of CPT; further: nearly all actives have a fitted effect of over 55% in size
# Conditions: DT40 Tdp1-/- hTDP1 cells, no CPT, ATP luminescence, 48 h; activity change, negative = growth inhibition: at 46.2 µM (top of the series)
# Procedure, shortened: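 Chicken DT40 Tdp1-/- cells complemented with human TDP1, screened without camptothecin (DMSO vehicle only), 400 cells/well. Compounds pin-transferred, cells incubated at 37 °C for at least 48 hr. Growth read as ATP-dependent luminescence (CellTiter-Glo, 30 min at RT).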
# Potency means the concentration at half of the fitted maximal effect.
row,Compound,Potency
1,c1ccc(CCN2CN=C(Nc3nc4ccccc4o3)NC2)cc1,inactive
2,CNC(=S)N1N=C(c2ccccc2)CC1c1ccc(Br)cc1 (stereo unspecified),inactive
3,NS(=O)(=O)c1ccc(NC(=O)COC(=O)c2c3c(nc4ccccc24)/C(=C\c2ccc4c(c2)OCO4)CCC3)cc1,13 µM (active)
4,Cn1nc([N+](=O)[O-])nc1Sc1ccc(C(C)(C)C)cc1,inactive
5,N#CCCCn1c(O)c(N=NC(=O)C(O)c2ccccc2)c2ccccc21 (stereo unspecified),inactive
6,CCOc1ccc(N(Cc2ccccc2)C(=O)c2nc(S(C)(=O)=O)ncc2Cl)cc1,0.58 µM (active)
7,CCN(CC)c1ccc(S(=O)(=O)N2CCOCC2)cc1NC(=O)CSc1cccc[n+]1[O-],inactive
8,CC(=O)c1ccc(NC(=O)CSc2c(C(C)C)cnc3c2c(=O)n(C)c(=O)n3C)cc1,14.6 µM (active)
9,O=C(Cn1cc(C(=O)C2CC2)c2ccccc21)Nc1ccccc1Cl,inactive
10,CC(C)(C)OC(=O)N1CCC(c2c(C(=O)N3CCN(c4cccc(Cl)c4)CC3)cnn2-c2cccc(Cl)c2)CC1,9.2 µM (active)
11,CCN(C(=O)CSc1nnc2ccccn12)C1CCS(=O)(=O)C1 (stereo unspecified),inactive
12,CCCc1cc(=O)oc2c(C)c(OCC(=O)N3CCC(C(=O)O)CC3)ccc12,inactive
13,NC(=O)COc1ccc(/C=N/NC(=O)C2CCCN2S(=O)(=O)c2ccc(Cl)cc2)cc1 (stereo unspecified),inactive
14,Cc1noc(/C=C/c2ccco2)c1S(=O)(=O)N1CCC(C(=O)Nc2ccc(Cl)cn2)CC1,18.4 µM (active)
15,O=C1CC2(CCCC2)Oc2ccc(Cl)cc21,inactive
16,COc1ccc(CCC(=O)N2CCN(S(=O)(=O)c3ccc(OC)cc3)CC2)cc1,inactive
17,Cn1c(N)cc(=O)n(C)c1=S,inactive
18,CCCN(CC(=O)Nc1ccc(C(N)=O)cc1)CC(=O)Nc1ccccc1C,inactive
19,COc1ccc(C(=O)Nc2ccc(C(=O)NCC3CCCO3)cc2)c(OC)c1OC (stereo unspecified),inactive
20,COc1ccc(OC)c(NC(=O)CSc2nc(N)c(-c3ccccc3)c(=O)[nH]2)c1,inactive
21,CCNC(=O)CC1C(=O)N(c2ccc(OC)cc2)C(=O)N1CCOC (stereo unspecified),inactive
22,C=CCn1c(SCc2cc(C(=O)OC)c(C)o2)nnc1-c1ccncc1,inactive
23,COc1ccccc1CNc1nc2ccc(Cl)cc2n2cnnc12,inactive
24,Nc1ncc(CN2CCCC(C(=O)Nc3ccc(-c4ccco4)cc3)C2)cn1 (stereo unspecified),inactive
25,COc1ccc(N2CCN(C(=O)COc3ccc4c(C)cc(=O)oc4c3)CC2)cc1,inactive
26,O=C(CN1CCCCC1)Nc1ccccc1Cl,inactive

row,Compound,Potency
1,N#C/C=C(/c1ccc(F)cc1)N1CCOCC1,inactive
2,O=C(CCC(=O)OCc1ccc(Cl)cc1)Nc1ccccc1,inactive
3,O=c1[nH][nH]c(C(F)(F)F)c1C=NCc1ccccc1Cl,inactive
4,COc1cccc(NC(=O)N2CCCC2C(=O)NC2CCCCC2)c1 (stereo unspecified),inactive
5,CC(=O)c1nn(-c2cccc(C(F)(F)F)c2)c(=O)[nH]c1=O,inactive
6,O=C(CCC1CCCC1)N=C1SC2CS(=O)(=O)CC2N1Cc1ccccc1 (stereo unspecified),inactive
7,COc1cc(NC(=O)COC(=O)CSc2ccc3ccccc3c2)c(C)cc1[N+](=O)[O-],inactive
8,Cc1ccc(N2CC(C(=O)Nc3ccc(N(C)C)cc3)CC2=O)cc1Cl (stereo unspecified),inactive
9,O=C(c1ccco1)N1CCN(C(=O)c2cc(-c3ccccc3F)no2)CC1,inactive
10,O=C(NCc1ccc(Cl)cc1)NCc1ccc(Cl)cc1,inactive
11,CC(=O)C[C@@H](O)CC(=O)[C@H]1OC(=O)CCCCCCc2ccccc21,inactive
12,COc1ccccc1NC(=O)CC(NCCN(C)C)C(=O)O (stereo unspecified),inactive
13,C[C@@H]1NS(=O)(=O)c2cc(Cl)ccc2O[C@@H]1c1ccccc1,inactive
14,Cc1cc(=O)oc2c1c(C)nn2-c1ccc(Cl)cc1,inactive
15,O=C(NC(=S)Nc1ccccc1N1CCCCC1)c1ccc(F)cc1,inactive
16,COc1ccc(CCNC(=O)c2ccc3c(c2)nc(C)n3-c2ccc(Br)cc2)cc1OC,20.6 µM (active)
17,Cc1cccc(C)c1Nc1c(-c2ccccc2O)nc2ncccn12,18.4 µM (active) and 23.1 µM (active)
18,O=C(C1CCCO1)N(c1ccc(F)cc1)C1C=CS(=O)(=O)C1 (stereo unspecified),inactive
19,COc1ccc(NS(=O)(=O)c2cccc3nsnc23)cc1Cl,inactive
20,Cc1cc(OCC(=O)Nc2c(C)n(C)n(-c3ccccc3)c2=O)ccc1[N+](=O)[O-],inactive
21,Cc1cccc(OCCC(=O)Nc2ccccc2C(N)=O)c1,11.6 µM (active)
22,CCOC(=O)N1CCN(C(=O)C2CCN(Cc3ccc(OC)cc3OC)CC2)CC1,inactive
23,Cn1c(=O)c2c(nc(NCCc3ccccc3)n2Cc2ccccc2)n(C)c1=O,4.11 µM (active)
24,CCn1cc(CN2CCC(C(=O)Nc3cccc(-c4cccc(Cl)c4)c3)CC2)c(C)n1,4.61 µM (active)
25,COc1cc2c(cc1OC)CC(=O)N(CCCN(C)C[C@H]1Cc3cc(OC)c(OC)cc31)CC2,inactive
26,COc1cnn(-c2ccc([N+](=O)[O-])cc2)c(=O)c1Cl,inactive

row,Compound,Potency
1,COc1ccc(C2CC(c3cccc(OC)c3)=NN2c2ccc(S(N)(=O)=O)cc2)cc1 (stereo unspecified),inactive
2,CN(Cc1ccc(F)cc1Cl)S(=O)(=O)c1cccs1,inactive
3,COc1ccccc1N1CCN(CCCNC(=O)c2cnn(-c3ccccc3Cl)c2C2CCN(C(=O)OC(C)(C)C)CC2)CC1,5.8 µM (active)
4,OCCC1CN(Cc2ccc3nsnc3c2)CCN1C1CCCC1 (stereo unspecified),inactive
5,O=C1c2ccccc2C(=O)N1CCCc1nc(-c2ccccc2)no1,inactive
6,O=S(=O)(NCc1ccccn1)c1ccc(Br)s1,inactive
7,Cc1cccc(C(=O)c2cccc(C)c2)c1,inactive
8,C/C(=N\NC(=O)c1ccoc1C)c1ccccc1O,11.6 µM (active)
9,COc1cc2ccccc2cc1C(=O)N(CCN(C)C)c1nc2c(F)cccc2s1,inactive
10,CC(CCCc1ccccc1)NC(=O)c1nn(-c2ccc(Cl)cc2)nc1CO (stereo unspecified),20.6 µM (active)
11,COc1cc(NS(=O)(=O)c2ccc(NC(=O)CN3C(=O)c4ccccc4C3=O)cc2)ncn1,inactive
12,CC(C)c1ccc(Nc2nnc(SCC(=O)c3nnc(-c4ccccc4)o3)s2)cc1,11.6 µM (active)
13,CCOc1ccc(NC(=O)C(=O)NCCc2csc3nc(-c4ccccc4F)nn23)cc1,inactive
14,COc1ccc(CCNC(=O)CCC(=O)NC2CCCCC2)cc1OC,inactive
15,Cc1ccc(S(=O)(=O)NC2(C(F)(F)F)NC(=O)N(CCc3ccccc3)C2=O)cc1 (stereo unspecified),inactive
16,Cc1nnc(NC(=O)CCC(=O)N2CCC(C)CC2)s1,inactive
17,Cc1ccc(S(=O)(=O)NCCC(=O)Nc2cccc(S(N)(=O)=O)c2)cc1C,inactive
18,COc1cccc(OCCCN2CCCCCC2)c1,inactive
19,CN(CCC#N)c1ccc(C=O)cc1,inactive
20,O=C(O)CCC(=O)O,inactive
21,O=C(NCc1ccc(Cl)cc1)C1CCN(S(=O)(=O)c2cccs2)CC1,23.1 µM (active)
22,C[C@@H]1CN([C@@H](C)CO)S(=O)(=O)c2ccc(C#Cc3cccc(F)c3)cc2O[C@H]1CN(C)S(=O)(=O)c1cn(C)cn1,23.1 µM (active)
23,CCOc1ccc2nc(N3CCC(C(=O)Nc4cc(C)ccc4C)CC3)sc2c1,16.4 µM (active)
24,COc1ccc(CNc2nc(-c3ccc(Cl)cc3)cc(C(F)(F)F)n2)cc1,18.4 µM (active)
25,CN1CCCCCC1C(=O)NCCN1Cc2ccccc2OC(c2ccsc2)C1 (stereo unspecified),inactive
26,Cc1cc(C)n2nc(SCC(N)=O)nc2n1,inactive

row,Compound,Potency
1,CCOC(=O)c1c(SCC(=O)Nc2cccc(C)c2C)nc(=O)[nH]c1C,inactive
2,CNCCCOc1cc2nc(N3CCCN(C)CC3)nc(NC3CCN(C)CC3)c2cc1OC,inactive
3,O=C(CSc1nc2[nH]ncc2c(=O)n1-c1ccccc1)N1CCCc2ccccc21,inactive
4,Cc1nn(-c2cc(Cl)ccc2N)c(=O)c2ccccc12,inactive
5,Cn1c2ccccc2c2c(C(=O)N3CCN(c4ccc(F)cc4)CC3)cn(C3CCCC3)c(=O)c21,23.1 µM (active)
6,Cc1nc2ccc(S(=O)(=O)NCC(=O)NCCN3CCCCC3C)cc2s1 (stereo unspecified),inactive
7,CCCCNC(=O)C1CCC(=O)N1CCc1ccccc1 (stereo unspecified),inactive
8,Nc1ccccc1SC(C[N+](=O)[O-])c1ccccc1 (stereo unspecified),2.31 µM (active)
9,Cc1nc(N2CCOCC2)sc1C(=O)NN,inactive
10,COc1ccccc1C(=O)Nc1ccc(Nc2ccccc2)cc1,inactive
11,O=C(CCn1c(=O)c2sccc2n(Cc2ccc(F)cc2)c1=O)NCc1ccc2c(c1)OCO2,inactive
12,N#Cc1cnn2cc(CCN3CCOCC3)c(-c3ccc(F)cc3)nc12,inactive
13,CCCC1C(c2ccccc2)C(C#N)(C#N)C2(C#N)CC1(N)NC2=O (stereo unspecified),inactive
14,CN1CCc2c(sc3c2c(NCc2ccco2)nc2nnnn23)C1,18.4 µM (active)
15,O=C1CCN(Cc2ccc([N+](=O)[O-])cc2)CCN1[C@H](CO)Cc1ccccc1,inactive
16,CCc1ccc(NC(=O)COC(=O)c2cccs2)cc1,inactive
17,CCCCCN(C(=O)NC(=O)Nc1cccc(C)c1C)S(C)(=O)=O,inactive
18,CCNS(=O)(=O)c1ccc(NC(=O)CSc2nc(-c3ccco3)cc(C(F)(F)F)n2)cc1,7.31 µM (active)
19,CCOC(=O)c1nn(-c2ccccc2F)c2nc(Nc3ccccc3)cc(=O)n12,inactive
20,CC(C)(C)C(=O)Nc1ccc(-c2cn3cccnc3n2)cc1,inactive
21,Cc1ccc(NNC(=O)c2c(F)cccc2Cl)cc1Cl,inactive
22,COC(=O)c1ccc(COc2ccc(/C=N/NC(=O)C(=O)Nc3ccc(OC)cc3)cc2OC)o1,inactive
23,O=C(c1cc(C2CCCCN2S(=O)(=O)c2ccccc2)on1)N1CCOCC1 (stereo unspecified),inactive
